Inconclusive results are not listed. A call without a number means that no potency is given here. Activity calls are given as the source filed them. Unless noted, calls follow the shape of the dose curve; as a rule, active = well fitted curve in the direction sought with a large enough effect in the repeat runs; inconclusive = weak or mixed curves; inactive = no such curve, though single readings can be large; an effect the other way counts as inactive or inconclusive.
Key:
[1] = A CellTox Green Cytotoxicity Assay to monitor cytotoxicity in HEK293 cells - 32 hour (AID 1224881); also: nearly all actives have a fitted effect of over 40% in size
Procedure, shortened: (§1)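 Seeding of HEK293 cells together with cytotoxicity dye preceded a 5 h incubation at 37 C/5% CO2. Test compounds in DMSO were then added and fluorescence monitored across 40 h.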

[2] = A CellTox Green Cytotoxicity Assay to monitor cytotoxicity in HepG2 cells - 0 hour (AID 1224882); also: nearly all actives have a fitted effect of over 35% in size
Procedure, shortened: (§2)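 Nonlytic assay: viable cells exclude the dye, so fluorescence scales with cell death. HepG2 at 600 cells/well, compounds added after 5 h, signal read across 40 h.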

[3] = A CellTox Green Cytotoxicity Assay to monitor cytotoxicity in HepG2 cells - 32 hour (AID 1224883); also: nearly all actives have a fitted effect of over 50% in size
Procedure, shortened: as §2

[4] = A CellTox Green Cytotoxicity Assay to monitor cytotoxicity in HEK293 cells - 8 hour (AID 1224884); also: nearly all actives have a fitted effect of over 35% in size
Procedure, shortened: as §1

[5] = qHTS RealTime-Glo MT Cell Viability Assay in HepG2 cells - 16 hour (AID 1224885); also: nearly all actives have a fitted effect of over 50% in size
Procedure, shortened: (§3)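 qHTS, HepG2, 600 cells/well, RealTime-Glo (NanoLuc + prosubstrate) added with cells; 5 h preincubation; DMSO compound addition; 37 C; luminescence at 0/8/16/24/32/40 h.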

[6] = qHTS RealTime-Glo MT Cell Viability Assay in HEK293 cells - 24 hour (AID 1224886); also: nearly all actives have a fitted effect of over 50% in size; also: potency is read from the fitted curve at half-maximal effect
Procedure, shortened: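 Assay medium contained NanoLuc luciferase plus cell-permeant prosubstrate, added with HEK293 cells at 600 cells/well. After 5 h at 37 C/5% CO2 compounds were added; plates stayed at 37 C for 40 h with serial luminescence reads.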

[7] = qHTS RealTime-Glo MT Cell Viability Assay in HEK293 cells - 8 hour (AID 1224887); also: top concentration of the series differs between compounds; nearly all actives have a fitted effect of over 50% in size
Procedure, shortened: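 Tox21 screen in HEK293 using RealTime-Glo MT chemistry, with cells and reagent co-dispensed. Luminescence proportional to viable cell number was captured at intervals during 40 h compound exposure at 37 C.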

[8] = A CellTox Green Cytotoxicity Assay to monitor cytotoxicity in HEK293 cells - 16 hour (AID 1224888); also: nearly all actives have a fitted effect of over 35% in size
Procedure, shortened: as §1

[9] = qHTS RealTime-Glo MT Cell Viability Assay in HepG2 cells - 0 hour (AID 1224889); also: nearly all actives have a fitted effect of over 50% in size
Procedure, shortened: as §3

[10] = A CellTox Green Cytotoxicity Assay to monitor cytotoxicity in HepG2 cells - 8 hour (AID 1224890); also: nearly all actives have a fitted effect of over 45% in size
Procedure, shortened: as §2

[11] = qHTS assay to identify small molecule antagonists of the estrogen receptor alpha (ER-alpha) signaling pathway using the BG1 cell line in the presence of 0.1 nM 17-beta-estradiol - cell viability counter screen (AID 1259241); also: nearly all actives have a fitted effect of over 40% in size
Procedure, shortened: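 VM7Luc4E2 cells (endogenous full-length ER-alpha, 4xERE-luciferase), cultured 5 days in charcoal-stripped serum, exposed to compounds with 0.1 nM 17beta-estradiol (final) for 22 hr at 37C. Viability read in same wells as live-cell protease fluorescence after 30 min.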

[12] = qHTS assay to identify small molecule antagonists of the androgen receptor (AR) signaling pathway using the MDA cell line in the presence of 0.5 nM R1881 - cell viability counter screen (AID 1259242); also: nearly all actives have a fitted effect of over 45% in size
Procedure, shortened: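 R1881 at 0.5 nM final stimulated MDA-kb2 cells during 16 hr compound treatment at 37C. Cytotoxicity read: CellTiter-Fluor fluorescence after 30 min.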

[13] = target: Estrogen receptor (Homo sapiens) (UniProt P03372); assay: qHTS assay to identify small molecule antagonists of the estrogen receptor alpha (ER-alpha) signaling pathway using the BG1 cell line in the presence of 0.1 nM 17-beta-estradiol (AID 1259244); also: nearly all actives have a fitted effect of over 50% in size
Procedure, shortened: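 VM7Luc4E2; 4xERE-luciferase; 0.1 nM E2 final; 22 h co-incubation, 37C; ONE-Glo luminescence after 30 min at room temperature.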

[14] = qHTS assay to identify small molecule HDAC inhibitors (AID 1259364);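 also: wild-type HCT-116 cells with endogenous class I/II HDAC activity; top concentration of the series differs between compounds; nearly all actives have a fitted effect of over 45% in size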
Procedure, shortened: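 Relative class I and II HDAC activity is taken from the luminogenic signal in HCT-116 cells, with compound exposure 2 hr and reagent development 30 min at room temperature.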

[15] = qHTS assay to identify small molecule HDAC inhibitors - cell viability counter screen (AID 1259365)
Procedure, shortened: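 Wild-type HCT-116 cells, 1,500/well, cultured overnight, then compound-treated 2 h at 37 C. Viability measured as ATP luminescence with CellTiter-Glo after 30 min at room temperature.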

[16] = qHTS assay to identify small molecule agonists of the sonic hedgehog signaling (Shh) pathway - cell viability counter screen (AID 1259366); also: nearly all actives have a fitted effect of over 50% in size
Procedure, shortened: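 NIH/3T3-derived Gli1-Luc reporter cells, 2,000 per well, received compound after 4 h and were treated about 23 h at 37C. Viability measured in the same wells by CellTiter-Fluor fluorescence after 1 h.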

[17] = qHTS assay to identify small molecule antagonists of the sonic hedgehog signaling (Shh) pathway - cell viability counter screen (AID 1259367); also: nearly all actives have a fitted effect of over 55% in size
Procedure, shortened: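 Cells: 3T3 Gli1-Luc, 2,000/well, 4 hr pre-incubation. Compounds in DMSO, then conditioned medium. Incubation 24 hr, 37C, 5% CO2. CellTiter-Fluor at 23 hr, 1 hr, fluorescence.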

[18] = qHTS assay to identify small molecule agonists of the sonic hedgehog signaling (Shh) pathway (AID 1259368; calls by dose curve;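 also: NIH/3T3-derived 3T3Gli1-Luc cells carrying a stable Gli1-driven firefly luciferase reporter; series mostly up to about 92 µM; nearly all actives have a fitted effect of over 15% in size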)
Procedure, shortened: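 Mouse fibroblast (NIH/3T3) reporter cells with stably integrated Gli1-Luc were treated 24 hr with compound; firefly luciferase luminescence served as the read-out.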

Sequence of Estrogen receptor (Homo sapiens) (P03372 whole entry, looked up): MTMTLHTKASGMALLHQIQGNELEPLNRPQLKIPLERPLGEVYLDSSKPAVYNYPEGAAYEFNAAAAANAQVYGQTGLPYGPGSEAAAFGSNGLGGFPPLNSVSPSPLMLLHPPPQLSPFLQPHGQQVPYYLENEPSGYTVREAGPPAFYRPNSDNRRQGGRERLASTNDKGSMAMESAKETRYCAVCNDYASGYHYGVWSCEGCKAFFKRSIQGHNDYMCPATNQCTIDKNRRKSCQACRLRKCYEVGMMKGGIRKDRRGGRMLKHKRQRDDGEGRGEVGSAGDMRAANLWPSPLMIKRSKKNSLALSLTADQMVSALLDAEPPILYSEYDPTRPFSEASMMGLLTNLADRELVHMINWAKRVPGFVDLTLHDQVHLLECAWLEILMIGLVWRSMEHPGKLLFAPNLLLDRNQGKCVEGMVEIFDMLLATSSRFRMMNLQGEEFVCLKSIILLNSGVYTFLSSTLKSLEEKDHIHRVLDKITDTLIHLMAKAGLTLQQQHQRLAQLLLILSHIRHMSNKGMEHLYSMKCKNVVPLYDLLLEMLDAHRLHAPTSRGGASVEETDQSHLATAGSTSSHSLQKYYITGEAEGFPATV

SMILES | Potency [1] | Potency [2] | Potency [3] | Potency [4] | Potency [5] | Potency [6] | Potency [7] | Potency [8] | outcome [9] | Potency [10] | Potency [11] | Potency [12] | Potency [13] | Potency [14] | Potency [15] | Potency [16] | Potency [17] | Potency [18]
NC(=O)CF | inactive | inactive | inactive | inactive | inactive | inactive | inactive | inactive | inactive | inactive | inactive | inactive | inactive | inactive | inactive | inactive | inactive | –
NNCCO | inactive | inactive | inactive | inactive | inactive | inactive | inactive | inactive | inactive | inactive | inactive | inactive | inactive | inactive | inactive | inactive | – | inactive
Cc1nnc(-c2ccccc2)c(=O)n1N | inactive | inactive | inactive | inactive | inactive | inactive | inactive | inactive | inactive | inactive | inactive | inactive | inactive | inactive | inactive | inactive | inactive | inactive
CCCCC#N | inactive | inactive | inactive | inactive | inactive | inactive | inactive | inactive | inactive | inactive | inactive | inactive | inactive | – | inactive | inactive | – | inactive
O=S(=O)(Cl)Cl | inactive | inactive | inactive | inactive | inactive | inactive | inactive | inactive | inactive | inactive | inactive | inactive | inactive | – | inactive | inactive | inactive | inactive
CC(Oc1cc(Cl)c(Cl)cc1Cl)C(=O)O (centres undefined) | inactive | inactive | inactive | inactive | inactive | inactive | inactive | inactive | inactive | inactive | inactive | inactive | inactive | inactive | inactive | inactive | inactive | inactive
CCOC(=O)c1cn2nc(OP(=S)(OCC)OCC)cc2nc1C | inactive | inactive | inactive | inactive | inactive | 17.4 µM (active) | – | inactive | – | inactive | inactive | inactive | inactive | inactive | inactive | inactive | inactive | inactive
CC(C)(C)c1ccc(CCOc2ncnc3ccccc23)cc1 | inactive | inactive | – | inactive | inactive | inactive | inactive | inactive | inactive | inactive | inactive | inactive | inactive | inactive | inactive | inactive | – | –

Reference: PubChem BioAssay (Tox21)
